Assay results taken from PubChem BioAssay (NCI).
The panel holds about 83,000 compounds, 20% with a hit somewhere; the sample as a whole holds those more often.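 Note: values are percent growth. 100 is the growth of untreated cells, values between 100 and 0 indicate rising inhibition; between -100 and 0 indicates cell death.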 Activity calls are given as the source filed them. The calls were made as follows: active = growth percent below 10; inactive = the rest.

How the values were obtained:
Experiment in all cases: NCI-60 one-dose screen, 48 h (100 = growth as untreated, 0 = no growth, -100 = all killed)
[1] = system: NCI-H23 lung; settings: 10 µM unless noted
[2] = system: NCI-H226 lung; settings: 10 µM unless noted
[3] = system: NCI-H322M lung; settings: 10 µM unless noted
[4] = system: HOP-62 NSCLC; settings: 10 µM unless noted
[5] = system: NCI-H460 lung; settings: 10 µM unless noted
[6] = system: HOP-92 NSCLC; settings: 10 µM
[7] = system: A549/ATCC NSCLC; settings: 10 µM unless noted
[8] = system: 786-0 renal; settings: 10 µM unless noted
[9] = system: COLO 205 colon; settings: 10 µM unless noted
[10] = system: DU-145 prostate; settings: 10 µM unless noted
[11] = system: K-562 leukemia; settings: 10 µM unless noted
[12] = system: MALME-3M melanoma; settings: 10 µM unless noted
[13] = system: MDA-MB-231 breast; settings: 10 µM unless noted
[14] = system: RXF 393 renal; settings: 10 µM unless noted
[15] = system: SF-268 CNS; settings: 10 µM unless noted
[16] = system: SF-295 CNS; settings: 10 µM unless noted
[17] = system: SF-539 CNS; settings: 10 µM unless noted
[18] = system: UACC-257 melanoma; settings: 10 µM unless noted
[19] = system: M14 melanoma; settings: 10 µM unless noted
[20] = system: NCI-H522 lung; settings: 10 µM unless noted

Measured: growth

CC1(C)[C@@H](O)CC[C@]2(C)[C@H]3CC[C@@H]4[C@H]5[C@H](C(=O)/C=C\c6ccc([N+](=O)[O-])cc6)CC[C@]5(O)CC[C@@]4(C)[C@]3(C)CC[C@@H]12
inactive: [1] 50.2% | [3] 90.8% | [4] 86.9% | [5] 51.8% | [6] 82.7% | [7] 61.8% | [8] 56.8% | [9] 106% | [10] 58% | [11] 27.3% | [12] 66.6% | [13] 46.2% | [15] 63.9% | [16] 79.5% | [17] 51.8% | [18] 70.3% | [19] 42.6%
active: [2] -2.45% | [14] -7.82%

COc1cc(-c2ccc3ncnc(NCc4ccccc4)c3c2)cnc1OC
active: [6] 5.49% | [14] -18.3%
inactive: [1] 67% | [2] 68.3% | [3] 26.3% | [4] 36.2% | [5] 69.1% | [7] 38.6% | [8] 44.8% | [9] 87.6% | [10] 24.3% | [11] 85.2% | [12] 94.9% | [13] 41.5% | [15] 46.5% | [16] 55.1% | [17] 48.7% | [18] 75.7% | [19] 86.2%

Cc1c(F)cc(C(N)=O)cc1NCC(=O)Nc1ccc([N+](=O)[O-])cc1
inactive: [1] 89.2% | [2] 82.2% | [3] 99.4% | [4] 70.6% | [5] 99% | [6] 75.8% | [7] 87.7% | [8] 87.5% | [9] 105% | [10] 86.7% | [11] 101% | [12] 109% | [13] 89.8% | [14] 45.5% | [15] 81.2% | [16] 93.6% | [17] 95.1% | [18] 102% | [19] 99.1%

C=C(C)[C@@H]1CC[C@]2(COC)CC[C@]3(C)[C@H](CC[C@@H]4[C@@]5(C)CCCNC(C)(C)[C@@H]5CC[C@]43C)[C@@H]12
active: [5] -30% | [9] -49.2% | [11] -47.7% | [12] -4.67% | [14] -4.43% | [19] -39.4%
inactive: [1] 59.6% | [2] 74.1% | [3] 82.6% | [4] 71.1% | [6] 74.9% | [7] 39% | [8] 31.4% | [10] 57.9% | [13] 62.8% | [15] 78.9% | [16] 58.3% | [17] 51.7% | [18] 13.3%

CC1(C)CC[C@]2(C(=O)N3CCOCC3)CC[C@]3(C)C(=CC[C@@H]4[C@@]5(C)C/C(=C/c6ccco6)C(=O)C(C)(C)[C@@H]5CC[C@]43C)[C@@H]2C1
active: [14] -3.24%
inactive: [1] 86.6% | [2] 69% | [3] 102% | [4] 87% | [5] 98.5% | [6] 77.8% | [7] 87.8% | [8] 79.5% | [9] 108% | [10] 73.2% | [11] 64.2% | [12] 97.4% | [13] 85.5% | [15] 63.1% | [16] 95.3% | [17] 86.5% | [18] 94.5% | [19] 101%

COc1ccc(C2c3sc4c(C)cccc4c3Oc3nc(CC(=O)Nc4ccccc4)[nH]c(=O)c32)cc1 (stereo not given)
active: [14] 8.26%
inactive: [1] 62.2% | [2] 65.8% | [3] 95.4% | [4] 60.5% | [5] 87.1% | [6] 59.1% | [7] 93.7% | [8] 95.3% | [9] 106% | [10] 83.7% | [11] 52.1% | [12] 98% | [13] 69.8% | [15] 77.4% | [16] 83.1% | [17] 86.9% | [18] 94.9% | [19] 89%

COC(=O)C[Se]C(=O)Cc1c(C)n(C(=O)c2ccc(Cl)cc2)c2ccc(OC)cc12
active: [16] 9.86%
inactive: [1] 11.5% | [2] 52.8% | [3] 44.7% | [4] 25.4% | [5] 16.3% | [6] 53.2% | [20] 44.8% | [7] 18.7% | [8] 83.3% | [10] 25.6% | [11] 54% | [12] 46.5% | [13] 30.9% | [15] 40.7% | [17] 39.9% | [18] 65.2%

Cc1ccc(NC(=O)CNc2cc(C(N)=O)cc(F)c2C)c(Cl)c1
inactive: [1] 86.9% | [2] 80.5% | [3] 102% | [4] 71.8% | [5] 102% | [6] 74.9% | [7] 91.9% | [8] 92.9% | [9] 112% | [10] 87.2% | [11] 94.2% | [12] 106% | [13] 67% | [14] 36.2% | [15] 81.7% | [16] 101% | [17] 89.8% | [18] 107% | [19] 103%
